High-throughput results (PubChem)
ADAM17 inh: ADAM17 inhibition, QFRET primary screen; recombinant ADAM17, EDANS/DABCYL FRET peptide cleavage; inhibition, % at 6.95 µM; hit rate 0.83% among 370,000; AID 720648;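 active means inhibition above the mean of compounds lying between control limits plus 3 SD, set per campaign, cut at about 8.5% in these data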;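 further: 0% = DMSO-only wells as the low control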
NPR2 activator: GC-B (human) receptor activation; P20594; HEK293-GC-B cells, CNP EC30, cGMP TR-FRET; 0% at EC30 CNP, 100% saturating CNP; activation, % at 10 µM; hit rate 0.11% among 370,000;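 active means activation at 10 µM reaching about 35% in either raw or pattern-adjusted values, limit read from the data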
proKLK7 act: activates the human kallikrein-7 zymogen; P49862; purified proKLK7, EDANS-DABCYL substrate fluorescence; 100% is mature enzyme control, 0% vehicle; activation, % at 7 µM; hit rate 0.9% among 370,000; AID 652039;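 active means activation above the mean of all tested compounds plus 3 SD, computed per campaign excluding outliers beyond control limits, cut at about 13% in these data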
NPR1 activator: GC-A (human) enzyme activation. HEK293 GC-A cells, cGMP TR-FRET, EC30 ANP; 0% at EC30 ANP, 100% saturating ANP. activation, % at 10 µM. hit rate 0.14% among 370,000. AID 1671463; in the data active means activation above about 40%
ADAM10 inh: inhibits human ADAM10 | recombinant ADAM10, EDANS/DABCYL FRET peptide cleavage, 3 h | inhibition, % at 7 µM | hit rate 0.62% among 370,000 | O14672 | AID 720582;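 active means inhibition above a per-campaign cutoff equal to the mean of compounds falling between control-based bounds plus 3 SD, cut at about 20% in these data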;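 further: 0% = DMSO wells while the 100% control is not disclosed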
Target sequence (O14672 214-748 limits assumed): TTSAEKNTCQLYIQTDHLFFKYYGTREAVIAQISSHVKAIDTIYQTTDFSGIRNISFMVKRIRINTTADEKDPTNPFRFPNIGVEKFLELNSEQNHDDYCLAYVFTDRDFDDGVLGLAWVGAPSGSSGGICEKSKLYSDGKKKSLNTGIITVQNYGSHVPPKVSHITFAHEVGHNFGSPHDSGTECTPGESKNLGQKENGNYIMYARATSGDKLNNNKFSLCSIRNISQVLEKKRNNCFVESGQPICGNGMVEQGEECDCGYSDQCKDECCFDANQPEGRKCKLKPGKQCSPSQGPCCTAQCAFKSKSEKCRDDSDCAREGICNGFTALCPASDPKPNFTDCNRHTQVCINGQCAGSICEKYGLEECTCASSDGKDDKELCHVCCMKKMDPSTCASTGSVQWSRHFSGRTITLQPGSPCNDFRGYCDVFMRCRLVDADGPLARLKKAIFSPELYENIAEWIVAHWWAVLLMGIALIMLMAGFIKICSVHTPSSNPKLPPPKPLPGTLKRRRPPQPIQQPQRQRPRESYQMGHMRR
ADAM10 counter: ADAM10 inhibition, counter-screen for ADAM17 exosite hits; shares compounds with ADAM17 inh; recombinant ADAM10, EDANS/DABCYL FRET peptide cleavage, 3 h; inhibition, % at 6.95 µM; hit rate 47% among 2,900;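 active means mean inhibition over the triplicate runs exceeds the activity threshold set in the earlier primary screen, cut at about 20% in these data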;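 further: 0% = DMSO wells and 100% = marimastat wells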
ADAM17 confirm: human ADAM17 inhibition, confirmation; shares compounds with ADAM17 inh; recombinant ADAM17, EDANS/DABCYL QFRET peptide cleavage; hit rate 65% among 2,900; inhibition, % at 6.95 µM;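 active means mean inhibition across replicates above the hit cutoff set in the primary screen, cut at about 8.5% in these data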;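 further: 0% = DMSO wells and 100% = marimastat wells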
* = called active by the depositor; . = no result given. Sampled rows, rich in hits. Any-hit rate of the full collection: about 2.2%.

SMILES	ADAM17 inh	NPR2 activator	proKLK7 act	NPR1 activator	ADAM10 inh	ADAM10 counter	ADAM17 confirm
C=CCC[C@H](Cc1ccc(F)cc1)C(=O)O[C@H](CNC(=O)[C@@H](CC=C)CC(=O)N(CCO)Cc1ccccc1)c1ccccc1	11*	1	1	-5	14	45*	22*
O=C(Nc1nc(Cc2ccccc2)c(-c2ccccc2)n1Cc1ccccc1)c1ccccc1	-2	-7	-7	-4	-18	.	.
Cc1[nH]c2ccccc2c1C(=O)COC(=O)c1c(-c2ccccc2Cl)noc1C	9.5*	-21	-3	-31	20	33*	18*
COCCN1C(=O)Cc2c1nc(N)c1c(N)nc(N3CCN(c4ccc(F)cc4)CC3)c(C#N)c21	-4	7	-1	2	-12	.	.
CCc1ccc(NS(=O)(=O)c2ccc3[nH]cc(C(=O)N4CCc5ccccc54)c(=O)c3c2)cc1	10*	-3	-1	-2	12	14	11*
COC(=O)[C@]12C[C@H](CC(=O)N3CCCC3)C(=O)N(Cc3ccc4c(c3)OCO4)C1=C[C@H](C(C)C)O[C@@H]2C1CC1	2	-8	0	-9	6	.	.
Clc1cccc(COn2c(-c3ccc(Cl)cc3Cl)nc3ncccc32)c1	11*	-13	1	-5	4	-13	4
CCOc1ccc(S(=O)(=O)c2ccc(C)cc2)c2c1no[n+]2[O-]	11*	2	0	2	7	2	5
C=CCOC(=O)C1=C(C)N=c2sc(=C3C(=O)N(CC(=O)O)c4ccccc43)c(=O)n2C1c1ccc(OC)cc1 (stereo not given)	-4	9	-1	-6	-7	.	.
CCSc1nnc(NC(=O)CCc2ccc(OC)cc2)s1	9.1*	0	0	5	16	4	3
O=C(c1cccc(COc2ccc(Cl)cc2Cl)c1)N1CCN(c2ccccn2)CC1	11*	1	1	10	16	14	9.3*
COc1ccc(-c2nnc(SCC(=O)NN=C(C)c3cccc4ccccc34)n2-c2ccc(C)cc2)cc1	-1	-12	0	-24	0	.	.
O=S(=O)(Nc1cccc2cccnc12)c1ccccc1	-4	7	-2	15	0	.	.
Cc1cccc(N2CCN(S(=O)(=O)c3ccc4c(c3)C(C)(C)C(=O)N4C)CC2)c1C	8.8*	-6	1	2	20	3	8
Cc1ccc(Nc2nc(N)nc(CN3CCN(c4ccccc4)CC3)n2)cc1Cl	5	2	0	-3	9	.	.
O=S(=O)(Nc1ccc(O)c(Sc2nc3ccccc3s2)c1)c1cccc2ccccc12	9.0*	8	0	-4	18	42*	22*
NS(=O)(=O)c1ccc(NC(=O)/C=C/c2cccs2)cc1	10*	-15	0	-14	15	-6	3
CC(C)(C)OC(=O)N(Cc1ccccc1)Cc1ccccc1OCc1cccc(NC(=O)C2CC2)c1	9.5*	-1	0	2	9	20*	18*
Cc1ccccc1-c1cc2nc(Oc3cccc4ccccc34)n(C)c(=O)c2s1	9.2*	3	-1	1	1	15	9.5*
CCc1nc(SCc2ccc(OCC(C)C)cc2)n[nH]1	10*	7	0	5	20*	15	7
COc1cc(-n2c(C)nc3cc(C(=O)N4CCN(C(C)=O)CC4)ccc32)cc(OC)c1OC	3	-1	0	-1	-13	.	.
C#CCNC(=O)C[C@@H]1C[C@@](CCC(=O)OCC)(C(=O)OCC)C2=CCCCN2C1=O	-4	-2	0	3	-5	.	.
COc1ccc([C@H]2CC(=O)C=C(c3ccc4ncccc4c3)C2)cc1	-3	-7	0	4	-9	.	.
COC[C@H]1CCCN1c1ccc2c(c1)O[C@H](C)CCN(C1CC1)S2(=O)=O	-1	3	1	-3	-2	.	.
